ELG1 DNA repair = ELG1-dependent DNA repair inhibition. HEK293T ELG1-luciferase reporter, luminescence, 16 h; DNA damage induced by 5-fluorouridine. AID 504467. Potency, µM (top dose mostly 46.1 µM), most hits filed as inhibitors. 330,000 compounds, 2.3% hits; further: nearly all actives have a fitted effect of over 55% in size
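5-Fluorouridine DNA damage + compound/DMSO, 2,000 cells/well, 16 h, 37 °C/5% CO2. ONE-Glo, 30 min RT, luminescence. Readout = decrease in reporter signal.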
IL1B secr inh = inhibitors of inflammasome signaling (IL-1 beta secretion); 360,000 compounds, 4.7% hits; activity change, % at 57.5 µM; THP-1 LPS/ATP IL-1B secretion, AlphaLISA, 16 h; active compounds read low; in the data active means activity change below about -50%; inconclusive means mostly about -30% to -49%
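THP-1 cells pretreated 1 hr with compounds (up to 57.5 uM final), then stimulated with LPS (250 ng/mL final) plus ATP (1.25 mM final); secreted IL-1B measured by AlphaLISA after 16 hr, decreased signal indicating inhibition.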
TDP1 block = blocks human tyrosyl-DNA phosphodiesterase 1; Q9NUW8; recombinant TDP1, AlphaScreen DNA substrate cleavage; Potency, µM (series often up to 130 µM), hits mostly inhibitors; 350,000 compounds, 0.28% hits; AID 485290; further: nearly all actives have a fitted effect of over 40% in size
Target sequence (Q9NUW8 whole entry, looked up): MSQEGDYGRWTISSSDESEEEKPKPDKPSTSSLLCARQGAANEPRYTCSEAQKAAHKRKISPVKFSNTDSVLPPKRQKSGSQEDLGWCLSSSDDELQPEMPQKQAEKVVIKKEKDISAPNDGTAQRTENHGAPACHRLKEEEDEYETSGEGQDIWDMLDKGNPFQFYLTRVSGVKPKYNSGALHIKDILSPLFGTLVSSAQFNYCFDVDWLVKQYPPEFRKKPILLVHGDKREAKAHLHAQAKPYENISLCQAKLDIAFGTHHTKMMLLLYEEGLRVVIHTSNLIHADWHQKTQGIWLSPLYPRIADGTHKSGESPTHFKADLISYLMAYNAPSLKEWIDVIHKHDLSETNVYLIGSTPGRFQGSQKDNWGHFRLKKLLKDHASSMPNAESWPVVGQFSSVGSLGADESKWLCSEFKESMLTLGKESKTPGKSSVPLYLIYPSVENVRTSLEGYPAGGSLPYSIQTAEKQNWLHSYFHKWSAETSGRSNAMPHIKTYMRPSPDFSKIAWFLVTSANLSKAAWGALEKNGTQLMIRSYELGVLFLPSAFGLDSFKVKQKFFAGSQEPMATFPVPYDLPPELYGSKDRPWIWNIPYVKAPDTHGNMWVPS
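Recombinant E. coli-expressed Tdp1 (1 nM) preincubated with compound 15 min at RT, then 5'-biotin/3'-phosphotyrosine-FITC DNA substrate (15 nM) added for 5 min. AlphaScreen beads (10 ug/ml) added, 10 min RT; tyrosine-FITC cleavage read as signal loss.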
Giardia killer = kills Giardia lamblia; Giardia lamblia trophozoite viability; activity change, % at 7.66 µM, hits read low; 340,000 compounds, 0.15% hits; AID 540267; in the data active means activity change below about -80%; inconclusive means between about -30% and that limit;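 further: parasites exposed to compound for two days anaerobically before the ATP read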
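Trophozoites 100 cells/well + cpd; 48 hrs, 37 deg C, anaerobic. ATPLite 1-Step added, 15-30 min RT, luminescence read (ATP-based viability).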
DT40 TDP1 CPT = DT40-hTDP1 cell growth loss with CPT; chicken DT40 Tdp1-/-;hTDP1 cells + 20 nM CPT, ATP luminescence, 48 h; Potency, µM (highest dose often 46.2 µM), hits mostly inhibitors; 420,000 compounds, 12% hits; AID 686979; further: nearly all actives have a fitted effect of over 55% in size
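Cell growth measured by CellTiter-Glo luminescence after a minimum 48 h, 37 C compound exposure with 20 nM CPT in Tdp1-knockout DT40 cells stably expressing hTDP1, seeded 400/well; qHTS titration format.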
DT40 TDP1 no CPT = qHTS for Inhibitors of human tyrosyl-DNA phosphodiesterase 1 (TDP1): qHTS in cells in absence of CPT. DT40 Tdp1-/- hTDP1 cells, no CPT, ATP luminescence, 48 h. Potency, µM (series often up to 46.2 µM), most hits filed as inhibitors. 420,000 compounds, 15% hits. AID 686978, 2013; further: nearly all actives have a fitted effect of over 55% in size
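Stably hTDP1-transfected Tdp1-null chicken DT40 cells were treated with library compounds minus camptothecin and grown for at least 48 hr at 37 °C, after which cellular ATP was quantified by luminescence.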
Hits are given with their value. This is a sample that favours compounds with a hit; in the whole collection about 19% have one here. Unless noted, the call rests on the fitted dose curve; in most records, active means well fitted curve in the direction sought with a large enough effect; inconclusive means small, poorly fitted or top-dose-only effect, or another doubt; inactive means no such curve, though single readings can be large; an effect the other way counts as inactive or inconclusive.

COc1ccccc1/C=C1\SC(=S)N(CCC(=O)NCCc2ccc(O)cc2)C1=O was read as ELG1 DNA repair inactive, IL1B secr inh -81.8, TDP1 block inactive, Giardia killer inactive, DT40 TDP1 CPT inconclusive and DT40 TDP1 no CPT 16.4µM.
Cc1ccc2c(c1)c1c(c(=O)n(-c3ccccc3C)c(=O)n1CC(=O)NCc1ccccc1)n2C was read as TDP1 block inactive, DT40 TDP1 CPT inconclusive and DT40 TDP1 no CPT 18µM.
C#CCOc1coc(COC(=O)c2ccccc2)cc1=O was read as ELG1 DNA repair inactive, IL1B secr inh inactive, TDP1 block inactive, Giardia killer inactive, DT40 TDP1 CPT inconclusive and DT40 TDP1 no CPT inactive.
`CCCCn1nc(C(=O)N[C@@H](CCSC)c2nc3ccccc3[nH]2)c2ccccc2c1=O` gave IL1B secr inh inactive, TDP1 block inactive, Giardia killer inactive, DT40 TDP1 CPT 26µM and DT40 TDP1 no CPT inconclusive.
COc1ccc(NC(=O)CC2C(=O)N(c3ccc(C)cc3)C(=O)N2C2CCCCC2)cc1 (centres undefined) was read as TDP1 block inactive, DT40 TDP1 CPT inactive and DT40 TDP1 no CPT inactive.
For CC(=O)Nc1ccc(S(=O)(=O)N2CCCN(S(=O)(=O)c3ccc4c(c3)OCCO4)CC2)cc1 the results were TDP1 block inactive.
CCOc1ccc(CCNC(=O)C2CCN(C(=O)c3cc4sccc4n3CC)CC2)cc1OCC was read as TDP1 block inactive, DT40 TDP1 CPT 16µM and DT40 TDP1 no CPT 18µM.
`COc1ccc(N2CCN(C3CCCCC3NS(=O)(=O)c3ccc(Cl)cc3)CC2)cc1` (centres undefined) gave ELG1 DNA repair inactive, IL1B secr inh inactive, TDP1 block inactive, Giardia killer inactive, DT40 TDP1 CPT inconclusive and DT40 TDP1 no CPT inconclusive.
`CC(C)(C)n1nnnc1C(c1ccncc1)N1CCCCCC1` (centres undefined) gave ELG1 DNA repair inactive, IL1B secr inh inactive, TDP1 block inactive, Giardia killer inactive, DT40 TDP1 CPT inactive and DT40 TDP1 no CPT inactive.
`CCC(C)Sc1ccc([C@H]2N[C@@](Cc3ccccc3)(C(=O)OC)[C@H]3C(=O)N(CC)C(=O)[C@@H]23)cc1OC` (some centres undefined) gave ELG1 DNA repair inactive, IL1B secr inh inactive, TDP1 block inactive, Giardia killer inactive, DT40 TDP1 CPT inconclusive and DT40 TDP1 no CPT 20.6µM.
Screening COc1ccc(C(=O)N(Cc2cccs2)Cc2cccs2)c(O)c1 returned TDP1 block inactive.
`COc1ccccc1NC(=O)C(C)OC(=O)Cc1ccsc1` (centres undefined) gave ELG1 DNA repair inactive, IL1B secr inh inactive, TDP1 block inactive, Giardia killer inactive, DT40 TDP1 CPT inactive and DT40 TDP1 no CPT inactive.
Screening CCC(=O)NC1OC(CO)C(O)C(O)C1O (centres undefined) returned ELG1 DNA repair inactive, IL1B secr inh inactive, TDP1 block inactive, Giardia killer inactive, DT40 TDP1 CPT inactive and DT40 TDP1 no CPT inconclusive.
`Cc1ccc(C)c(N2CCN(Cc3csc(C)c3)CC2)c1` gave TDP1 block inactive, DT40 TDP1 CPT inconclusive and DT40 TDP1 no CPT 23µM.
For CCOC(=O)c1cc2c(=O)n3ccccc3nc2n(CC(C)C)c1=NC(=O)C(C)Oc1ccccc1 (centres undefined) the results were TDP1 block inactive, DT40 TDP1 CPT inconclusive and DT40 TDP1 no CPT inconclusive.
For CCNC(=O)C1(C)CCN(C(=O)c2ccc(OC)cc2)C1 (centres undefined) the results were IL1B secr inh inactive, DT40 TDP1 CPT inactive and DT40 TDP1 no CPT inactive.
For COc1ccc(NC(=O)C2(C)Cc3c(-c4ccc5c(c4)OCO5)ccnc3O2)cn1 (centres undefined) the results were IL1B secr inh inactive, DT40 TDP1 CPT 3.26µM and DT40 TDP1 no CPT 2.59µM.
